Results as given in the supplement of paper PMC11732987, “Enantioselective OTUD7B fragment discovery through chemoproteomics screening and high-throughput optimisation” (Communications Chemistry, 2025).

Key:
Assay in all cases: log2 ratio of Biotin-Ahx-Ub-VS probe labelling (fragment/DMSO); higher = less target engagement (more negative = stronger competition), active = hit call of the paper (q ≤ 0.05, log2 ratio ≤ -1)
Details in all cases: compound concentration: 200 uM; treatment time: 3 h
USP42 = molecular target: T1, USP42 (UniProt Q9H9J4)
T1 sequence (whole entry): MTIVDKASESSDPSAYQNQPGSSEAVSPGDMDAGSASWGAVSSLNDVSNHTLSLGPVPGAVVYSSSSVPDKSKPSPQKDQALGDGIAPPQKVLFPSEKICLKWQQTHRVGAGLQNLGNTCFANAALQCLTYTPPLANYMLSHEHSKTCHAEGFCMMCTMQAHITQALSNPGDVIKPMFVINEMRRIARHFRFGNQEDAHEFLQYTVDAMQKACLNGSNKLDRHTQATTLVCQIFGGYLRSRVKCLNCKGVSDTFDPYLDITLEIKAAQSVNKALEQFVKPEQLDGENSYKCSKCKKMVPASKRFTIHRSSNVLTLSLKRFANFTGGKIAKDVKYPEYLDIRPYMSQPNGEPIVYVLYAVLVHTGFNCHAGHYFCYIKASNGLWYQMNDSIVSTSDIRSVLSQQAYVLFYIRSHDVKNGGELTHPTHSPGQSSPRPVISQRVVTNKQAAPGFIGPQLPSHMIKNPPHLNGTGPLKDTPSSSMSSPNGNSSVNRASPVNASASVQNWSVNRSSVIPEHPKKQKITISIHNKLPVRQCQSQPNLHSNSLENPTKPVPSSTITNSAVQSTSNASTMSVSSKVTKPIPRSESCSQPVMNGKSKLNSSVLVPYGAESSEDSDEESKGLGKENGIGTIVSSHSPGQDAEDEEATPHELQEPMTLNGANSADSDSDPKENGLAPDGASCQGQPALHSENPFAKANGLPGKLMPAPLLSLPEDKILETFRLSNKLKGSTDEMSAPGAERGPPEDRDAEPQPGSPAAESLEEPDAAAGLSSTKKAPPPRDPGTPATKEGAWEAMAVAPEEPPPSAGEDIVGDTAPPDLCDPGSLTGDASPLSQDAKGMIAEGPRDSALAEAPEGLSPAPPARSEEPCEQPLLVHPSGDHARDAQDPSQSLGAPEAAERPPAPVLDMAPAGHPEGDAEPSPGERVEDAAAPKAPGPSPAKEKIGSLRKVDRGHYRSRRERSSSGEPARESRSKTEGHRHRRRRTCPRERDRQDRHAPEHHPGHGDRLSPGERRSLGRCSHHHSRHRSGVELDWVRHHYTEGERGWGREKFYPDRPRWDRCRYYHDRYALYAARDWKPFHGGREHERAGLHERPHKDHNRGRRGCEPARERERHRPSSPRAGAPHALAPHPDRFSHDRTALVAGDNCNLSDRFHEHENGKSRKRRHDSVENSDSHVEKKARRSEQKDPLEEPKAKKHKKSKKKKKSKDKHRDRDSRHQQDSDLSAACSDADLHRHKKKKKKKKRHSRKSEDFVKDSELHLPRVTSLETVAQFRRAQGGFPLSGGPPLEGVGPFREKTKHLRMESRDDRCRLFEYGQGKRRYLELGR
Procedure, shortened: (§1)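 Using Biotin-Ahx-Ub-VS at 0.5 µM final for 1 h, DUBs were labelled in HEK293T lysate (495 µg per sample) that had first been treated in triplicate with fragment at 200 µM or vehicle for 3 h. NeutrAvidin enrichment, LysC and trypsin digestion and diaPASEF LC-MS/MS followed. Spectronaut label-free quantities were global-median-normalised. Values are average log2 fragment/vehicle ratios by unpaired t-test, using proteins with ≥2 unique peptides.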

USP46 = USP46 (UniProt P62068)
USP46, sequence (P62068 whole entry): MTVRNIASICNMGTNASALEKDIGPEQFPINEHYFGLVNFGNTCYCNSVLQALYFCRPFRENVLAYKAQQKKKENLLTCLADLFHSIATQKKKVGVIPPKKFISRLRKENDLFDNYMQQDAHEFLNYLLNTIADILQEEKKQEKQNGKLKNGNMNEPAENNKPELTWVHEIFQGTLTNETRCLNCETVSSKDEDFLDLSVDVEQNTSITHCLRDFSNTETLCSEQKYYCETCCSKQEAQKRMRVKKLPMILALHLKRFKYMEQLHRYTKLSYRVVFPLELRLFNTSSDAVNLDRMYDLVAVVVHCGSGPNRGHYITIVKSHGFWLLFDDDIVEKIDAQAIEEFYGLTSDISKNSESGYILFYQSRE
Procedure, shortened: as §1

USP47 = molecular target: T2, USP47 (UniProt Q96K76)
T2 sequence (whole entry): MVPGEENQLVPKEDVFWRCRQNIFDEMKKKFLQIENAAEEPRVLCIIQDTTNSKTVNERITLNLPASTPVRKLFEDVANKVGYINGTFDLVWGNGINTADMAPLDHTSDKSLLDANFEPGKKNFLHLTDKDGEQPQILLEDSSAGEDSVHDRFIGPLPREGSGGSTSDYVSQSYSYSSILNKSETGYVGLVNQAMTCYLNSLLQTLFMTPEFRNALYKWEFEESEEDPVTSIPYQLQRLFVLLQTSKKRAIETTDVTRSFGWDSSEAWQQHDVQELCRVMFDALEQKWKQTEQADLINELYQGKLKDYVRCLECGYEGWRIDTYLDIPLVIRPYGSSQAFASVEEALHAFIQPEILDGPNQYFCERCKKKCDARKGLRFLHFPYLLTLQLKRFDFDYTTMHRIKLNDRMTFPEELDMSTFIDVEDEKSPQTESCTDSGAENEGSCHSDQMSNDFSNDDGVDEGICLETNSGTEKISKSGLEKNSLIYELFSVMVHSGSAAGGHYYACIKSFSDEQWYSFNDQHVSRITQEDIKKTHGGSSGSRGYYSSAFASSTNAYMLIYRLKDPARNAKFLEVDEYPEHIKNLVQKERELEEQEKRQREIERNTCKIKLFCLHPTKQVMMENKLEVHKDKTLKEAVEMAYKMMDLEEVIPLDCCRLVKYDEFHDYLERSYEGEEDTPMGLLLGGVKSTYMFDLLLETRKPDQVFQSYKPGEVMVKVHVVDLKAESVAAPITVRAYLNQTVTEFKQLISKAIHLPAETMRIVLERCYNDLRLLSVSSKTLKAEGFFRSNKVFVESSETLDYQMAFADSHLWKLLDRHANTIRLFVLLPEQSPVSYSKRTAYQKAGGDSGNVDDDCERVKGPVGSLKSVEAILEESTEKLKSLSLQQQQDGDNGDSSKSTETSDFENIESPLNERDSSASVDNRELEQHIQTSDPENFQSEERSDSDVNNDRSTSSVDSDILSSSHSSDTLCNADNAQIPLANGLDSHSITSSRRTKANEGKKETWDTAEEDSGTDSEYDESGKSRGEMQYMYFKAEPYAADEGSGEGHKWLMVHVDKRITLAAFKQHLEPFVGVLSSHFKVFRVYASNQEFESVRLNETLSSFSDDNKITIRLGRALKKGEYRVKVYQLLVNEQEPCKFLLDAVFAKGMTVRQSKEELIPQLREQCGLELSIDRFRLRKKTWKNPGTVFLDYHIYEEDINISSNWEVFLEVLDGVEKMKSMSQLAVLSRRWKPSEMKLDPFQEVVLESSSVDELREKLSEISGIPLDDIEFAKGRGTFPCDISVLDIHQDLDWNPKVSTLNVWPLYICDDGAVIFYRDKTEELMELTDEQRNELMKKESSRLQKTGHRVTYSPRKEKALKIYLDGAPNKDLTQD
Procedure, shortened: as §1

USP48 = molecular target: T3, USP48 (UniProt Q86UV5)
T3 sequence (whole entry): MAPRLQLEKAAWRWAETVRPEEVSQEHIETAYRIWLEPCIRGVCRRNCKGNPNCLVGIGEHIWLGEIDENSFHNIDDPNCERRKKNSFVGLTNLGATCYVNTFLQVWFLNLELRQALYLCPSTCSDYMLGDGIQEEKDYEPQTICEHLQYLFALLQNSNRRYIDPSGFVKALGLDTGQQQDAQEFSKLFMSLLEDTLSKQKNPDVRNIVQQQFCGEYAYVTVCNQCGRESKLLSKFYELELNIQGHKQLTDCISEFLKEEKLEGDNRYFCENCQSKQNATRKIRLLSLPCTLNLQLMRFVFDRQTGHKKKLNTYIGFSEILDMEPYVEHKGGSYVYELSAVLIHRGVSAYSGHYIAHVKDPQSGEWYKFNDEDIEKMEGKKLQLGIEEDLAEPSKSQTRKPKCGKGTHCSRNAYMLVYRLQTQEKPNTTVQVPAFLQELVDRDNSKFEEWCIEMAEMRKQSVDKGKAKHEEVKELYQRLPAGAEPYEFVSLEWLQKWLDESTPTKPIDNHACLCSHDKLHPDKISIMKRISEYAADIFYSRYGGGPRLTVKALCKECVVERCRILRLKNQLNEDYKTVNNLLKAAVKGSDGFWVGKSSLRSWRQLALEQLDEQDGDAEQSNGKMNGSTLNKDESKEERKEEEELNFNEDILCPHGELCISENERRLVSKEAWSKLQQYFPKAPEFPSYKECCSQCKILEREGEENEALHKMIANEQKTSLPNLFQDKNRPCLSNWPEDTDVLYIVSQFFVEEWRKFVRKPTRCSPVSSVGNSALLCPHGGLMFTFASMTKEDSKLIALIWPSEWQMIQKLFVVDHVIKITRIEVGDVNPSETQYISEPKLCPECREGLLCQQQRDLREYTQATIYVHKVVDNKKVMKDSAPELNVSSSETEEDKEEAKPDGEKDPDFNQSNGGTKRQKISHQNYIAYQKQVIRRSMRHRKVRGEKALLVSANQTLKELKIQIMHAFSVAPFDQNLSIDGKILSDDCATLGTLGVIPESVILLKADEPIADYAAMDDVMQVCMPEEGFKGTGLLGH
Procedure, shortened: as §1

USP5 = molecular target: T4, USP5 (UniProt P45974)
T4 sequence (whole entry): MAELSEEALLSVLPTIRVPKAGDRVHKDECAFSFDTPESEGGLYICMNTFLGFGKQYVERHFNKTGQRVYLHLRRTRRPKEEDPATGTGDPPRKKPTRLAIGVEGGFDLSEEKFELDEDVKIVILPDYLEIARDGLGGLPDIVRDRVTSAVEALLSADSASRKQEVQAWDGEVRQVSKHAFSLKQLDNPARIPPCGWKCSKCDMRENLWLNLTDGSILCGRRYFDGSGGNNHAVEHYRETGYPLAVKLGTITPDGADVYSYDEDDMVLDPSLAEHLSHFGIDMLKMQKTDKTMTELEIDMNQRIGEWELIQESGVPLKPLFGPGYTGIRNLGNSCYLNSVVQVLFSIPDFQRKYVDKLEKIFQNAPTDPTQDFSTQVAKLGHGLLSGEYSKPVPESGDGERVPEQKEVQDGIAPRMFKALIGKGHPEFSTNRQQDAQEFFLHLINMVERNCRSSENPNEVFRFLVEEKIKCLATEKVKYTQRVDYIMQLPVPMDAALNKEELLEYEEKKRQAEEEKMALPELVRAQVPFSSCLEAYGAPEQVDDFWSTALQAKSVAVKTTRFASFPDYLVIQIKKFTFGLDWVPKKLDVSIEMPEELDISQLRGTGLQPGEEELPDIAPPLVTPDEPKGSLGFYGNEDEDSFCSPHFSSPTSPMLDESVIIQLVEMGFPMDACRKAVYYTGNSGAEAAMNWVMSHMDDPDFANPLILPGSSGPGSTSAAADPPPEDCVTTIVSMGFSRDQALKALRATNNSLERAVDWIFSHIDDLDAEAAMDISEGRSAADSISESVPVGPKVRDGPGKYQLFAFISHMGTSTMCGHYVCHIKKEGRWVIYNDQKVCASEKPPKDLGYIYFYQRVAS
Procedure, shortened: as §1

USP54 = USP54 (UniProt Q70EL1)
USP54, sequence (Q70EL1 whole entry): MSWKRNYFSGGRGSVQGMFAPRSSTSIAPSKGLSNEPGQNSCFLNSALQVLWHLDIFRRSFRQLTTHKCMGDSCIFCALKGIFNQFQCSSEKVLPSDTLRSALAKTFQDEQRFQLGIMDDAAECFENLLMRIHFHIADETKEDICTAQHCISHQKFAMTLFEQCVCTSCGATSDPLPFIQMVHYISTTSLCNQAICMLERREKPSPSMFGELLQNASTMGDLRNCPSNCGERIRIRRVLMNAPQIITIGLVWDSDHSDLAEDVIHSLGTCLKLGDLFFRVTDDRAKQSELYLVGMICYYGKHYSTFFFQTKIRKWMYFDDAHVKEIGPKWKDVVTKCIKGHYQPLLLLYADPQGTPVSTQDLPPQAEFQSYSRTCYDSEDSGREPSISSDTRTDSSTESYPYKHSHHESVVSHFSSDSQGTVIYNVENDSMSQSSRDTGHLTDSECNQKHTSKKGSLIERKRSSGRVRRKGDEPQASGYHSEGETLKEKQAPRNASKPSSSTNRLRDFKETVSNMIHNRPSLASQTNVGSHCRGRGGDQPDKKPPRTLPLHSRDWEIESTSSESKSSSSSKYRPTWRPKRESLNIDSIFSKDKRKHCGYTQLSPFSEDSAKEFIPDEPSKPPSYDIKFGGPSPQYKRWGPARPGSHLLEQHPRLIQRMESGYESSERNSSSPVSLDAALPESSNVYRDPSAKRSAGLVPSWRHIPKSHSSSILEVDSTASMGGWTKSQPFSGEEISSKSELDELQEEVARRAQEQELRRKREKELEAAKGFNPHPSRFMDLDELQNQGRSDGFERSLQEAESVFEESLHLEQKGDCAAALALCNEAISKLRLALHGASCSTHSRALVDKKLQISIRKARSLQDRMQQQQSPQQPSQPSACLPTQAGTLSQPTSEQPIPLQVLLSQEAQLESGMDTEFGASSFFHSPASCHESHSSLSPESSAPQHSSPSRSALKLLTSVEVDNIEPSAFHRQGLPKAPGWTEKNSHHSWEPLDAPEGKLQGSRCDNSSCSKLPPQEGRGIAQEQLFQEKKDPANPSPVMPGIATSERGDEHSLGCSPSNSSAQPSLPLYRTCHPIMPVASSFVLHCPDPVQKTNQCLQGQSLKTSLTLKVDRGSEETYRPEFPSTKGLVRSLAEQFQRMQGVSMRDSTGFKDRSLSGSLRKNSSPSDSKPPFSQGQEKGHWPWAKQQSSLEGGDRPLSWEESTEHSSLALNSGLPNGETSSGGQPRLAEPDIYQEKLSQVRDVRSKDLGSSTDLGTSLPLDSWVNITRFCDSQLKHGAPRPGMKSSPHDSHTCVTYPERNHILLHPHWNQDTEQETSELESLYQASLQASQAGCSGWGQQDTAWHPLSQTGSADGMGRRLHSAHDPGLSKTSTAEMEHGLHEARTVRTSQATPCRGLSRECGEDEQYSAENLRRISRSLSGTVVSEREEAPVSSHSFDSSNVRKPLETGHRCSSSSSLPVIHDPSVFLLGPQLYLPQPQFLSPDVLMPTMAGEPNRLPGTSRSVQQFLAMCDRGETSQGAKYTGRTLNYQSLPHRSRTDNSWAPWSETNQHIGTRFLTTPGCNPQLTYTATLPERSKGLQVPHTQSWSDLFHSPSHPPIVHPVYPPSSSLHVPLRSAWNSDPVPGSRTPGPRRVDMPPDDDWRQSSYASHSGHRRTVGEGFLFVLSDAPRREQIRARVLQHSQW
Procedure, shortened: as §1

USP7 = USP7 (UniProt Q93009)
USP7, sequence (Q93009 whole entry, looked up): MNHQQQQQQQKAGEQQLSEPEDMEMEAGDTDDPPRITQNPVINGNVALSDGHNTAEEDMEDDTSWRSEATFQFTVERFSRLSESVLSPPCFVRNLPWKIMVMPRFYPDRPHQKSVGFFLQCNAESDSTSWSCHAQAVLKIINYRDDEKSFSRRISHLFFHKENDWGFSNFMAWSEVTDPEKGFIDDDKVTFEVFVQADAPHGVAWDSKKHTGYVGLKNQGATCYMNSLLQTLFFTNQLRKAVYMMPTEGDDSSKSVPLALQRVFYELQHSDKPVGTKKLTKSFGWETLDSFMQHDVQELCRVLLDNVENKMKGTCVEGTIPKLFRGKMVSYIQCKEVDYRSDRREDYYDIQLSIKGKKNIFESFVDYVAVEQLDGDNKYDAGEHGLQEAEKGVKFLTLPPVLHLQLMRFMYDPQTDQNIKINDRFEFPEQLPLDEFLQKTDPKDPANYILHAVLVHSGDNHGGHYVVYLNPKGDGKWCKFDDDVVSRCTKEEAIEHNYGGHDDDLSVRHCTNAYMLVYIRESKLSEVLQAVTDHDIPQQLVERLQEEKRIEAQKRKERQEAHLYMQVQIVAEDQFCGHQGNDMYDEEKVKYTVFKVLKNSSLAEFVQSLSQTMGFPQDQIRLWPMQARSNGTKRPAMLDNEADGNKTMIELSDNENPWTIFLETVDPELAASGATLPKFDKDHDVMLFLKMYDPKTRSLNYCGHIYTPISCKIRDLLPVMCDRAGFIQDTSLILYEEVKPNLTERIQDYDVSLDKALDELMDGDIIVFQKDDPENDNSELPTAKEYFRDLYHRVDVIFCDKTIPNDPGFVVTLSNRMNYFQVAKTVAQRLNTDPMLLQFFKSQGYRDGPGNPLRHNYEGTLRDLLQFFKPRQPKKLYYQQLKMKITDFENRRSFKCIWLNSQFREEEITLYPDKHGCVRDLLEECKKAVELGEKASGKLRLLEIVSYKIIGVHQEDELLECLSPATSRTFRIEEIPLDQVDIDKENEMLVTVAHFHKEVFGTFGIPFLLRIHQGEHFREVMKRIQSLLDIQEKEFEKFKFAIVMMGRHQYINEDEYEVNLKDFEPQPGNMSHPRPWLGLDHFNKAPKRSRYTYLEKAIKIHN
Procedure, shortened: as §1

USP8 = molecular target: T5, USP8 (UniProt P40818)
T5 sequence (whole entry): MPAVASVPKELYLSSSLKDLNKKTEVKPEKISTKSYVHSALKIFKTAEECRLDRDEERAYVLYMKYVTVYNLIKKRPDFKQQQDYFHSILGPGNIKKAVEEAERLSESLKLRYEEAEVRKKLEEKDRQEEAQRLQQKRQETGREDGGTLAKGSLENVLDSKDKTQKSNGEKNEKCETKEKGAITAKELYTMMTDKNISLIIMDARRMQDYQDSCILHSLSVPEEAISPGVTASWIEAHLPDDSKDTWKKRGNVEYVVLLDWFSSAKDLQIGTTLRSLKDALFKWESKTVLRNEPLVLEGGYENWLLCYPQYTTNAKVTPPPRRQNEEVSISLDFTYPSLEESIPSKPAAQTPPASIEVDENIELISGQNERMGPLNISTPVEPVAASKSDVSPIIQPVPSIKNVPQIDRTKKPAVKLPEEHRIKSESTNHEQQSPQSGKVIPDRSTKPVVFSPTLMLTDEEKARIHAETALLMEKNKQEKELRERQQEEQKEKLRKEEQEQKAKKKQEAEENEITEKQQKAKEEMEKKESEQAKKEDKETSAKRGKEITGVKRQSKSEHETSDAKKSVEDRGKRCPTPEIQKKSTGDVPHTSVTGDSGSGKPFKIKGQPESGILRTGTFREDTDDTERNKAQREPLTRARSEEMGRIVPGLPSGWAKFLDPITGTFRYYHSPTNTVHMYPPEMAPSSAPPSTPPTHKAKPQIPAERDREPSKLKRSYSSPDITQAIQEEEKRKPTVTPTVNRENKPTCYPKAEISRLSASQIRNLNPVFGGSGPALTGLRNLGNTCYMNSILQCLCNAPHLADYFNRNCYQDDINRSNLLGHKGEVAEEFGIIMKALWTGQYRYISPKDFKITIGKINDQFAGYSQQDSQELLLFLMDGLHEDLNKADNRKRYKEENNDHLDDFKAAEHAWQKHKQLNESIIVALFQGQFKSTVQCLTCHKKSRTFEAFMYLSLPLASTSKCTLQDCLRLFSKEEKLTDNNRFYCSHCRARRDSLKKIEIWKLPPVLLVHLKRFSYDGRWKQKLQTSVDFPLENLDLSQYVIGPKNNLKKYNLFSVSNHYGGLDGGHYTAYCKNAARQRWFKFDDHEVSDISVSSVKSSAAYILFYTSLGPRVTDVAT
Procedure, shortened: as §1

Measured: log2 ratio of Biotin-Ahx-Ub-VS probe labelling

Cc1ccc(C(=O)NCCNC(=O)CCl)cc1
inactive: USP42 -0.216 | USP46 0.0112 | USP47 -0.158 | USP48 -0.318 | USP5 -0.123 | USP54 0.576 | USP7 -0.262 | USP8 -0.271
